# Data taken from the supplement of paper PMC12645437, “Orthogonal IMiD-Degron Pairs Induce Selective Protein Degradation in Cells” (ACS Chemical Biology, 2025).
# Whole data set: some 8,300 sequences, median “log2 fold change of degron read counts, EGFP-low vs EGFP+ sorted cells (limma voom), compound-induced degradation” near -1.1, cut for the highest 2% near 3.2. Only a selection was taken, and the highest values are over-represented in it overall.
# B1: 46F_47N_49N_50I_52G_53A_54C_55F_67L_, Q9UKT9 (peptide)
# chain: FNCNICGACFTQKGNLLRHIKL
# B2: 46F_47T_49S_50V_52G_53H_54A_55F_67L_, Q9UKT9 (peptide)
# chain: FTCSVCGHAFTQKGNLLRHIKL
# B3: 46F_47M_49N_50Q_52G_53A_54I_55F_67L_, Q9UKT9 (peptide)
# chain: FMCNQCGAIFTQKGNLLRHIKL
# B4: 46F_47E_49P_50I_52G_53H_54R_55F_67L_, Q9UKT9 (peptide)
# chain: FECPICGHRFTQKGNLLRHIKL
# B5: 46L_47H_49E_50I_52G_53F_54C_55C_67L_, Q9UKT9 (peptide)
# chain: LHCEICGFCCTQKGNLLRHIKL
# B6: 46F_47Y_49E_50I_52G_53R_54T_55F_67L_, Q9UKT9 (peptide)
# chain: FYCEICGRTFTQKGNLLRHIKL
# B7: 46F_47Y_49N_50Q_52G_53H_54V_55F_67L_, Q9UKT9 (peptide)
# chain: FYCNQCGHVFTQKGNLLRHIKL
# B8: 46F_47H_49P_50V_52G_53A_54F_55F_67L_, Q9UKT9 (peptide)
# chain: FHCPVCGAFFTQKGNLLRHIKL
# B9: 46F_47R_49E_50I_52G_53A_54Y_55F_67L_, Q9UKT9 (peptide)
# chain: FRCEICGAYFTQKGNLLRHIKL
# B10: 46F_47A_49E_50I_52G_53A_54Y_55F_67L_, Q9UKT9 (peptide)
# chain: FACEICGAYFTQKGNLLRHIKL
# B11: 46F_47Y_49E_50I_52G_53A_54Y_55F_67L_, Q9UKT9 (peptide)
# chain: FYCEICGAYFTQKGNLLRHIKL
# B12: 46F_47W_49E_50I_52G_53A_54Y_55F_67L_, Q9UKT9 (peptide)
# chain: FWCEICGAYFTQKGNLLRHIKL
# B13: 46F_47G_49E_50I_52G_53A_54Y_55F_67L_, Q9UKT9 (peptide)
# chain: FGCEICGAYFTQKGNLLRHIKL
# B14: 46F_47I_49E_50I_52G_53A_54Y_55F_67L_, Q9UKT9 (peptide)
# chain: FICEICGAYFTQKGNLLRHIKL
# B15: 46F_47H_49D_50Q_52G_53A_54C_55F_67L_, Q9UKT9 (peptide)
# chain: FHCDQCGACFTQKGNLLRHIKL
# B16: 46F_47I_49P_50I_52G_53A_54I_55F_67L_, Q9UKT9 (peptide)
# chain: FICPICGAIFTQKGNLLRHIKL
# B17: 46F_47I_49P_50I_52G_53R_54H_55F_67L_, Q9UKT9 (peptide)
# chain: FICPICGRHFTQKGNLLRHIKL
# B18: 46F_47Y_49D_50V_52G_53A_54T_55F_67L_, Q9UKT9 (peptide)
# chain: FYCDVCGATFTQKGNLLRHIKL
# Target: T1, CRBN, Q96SW2
# T1 chain: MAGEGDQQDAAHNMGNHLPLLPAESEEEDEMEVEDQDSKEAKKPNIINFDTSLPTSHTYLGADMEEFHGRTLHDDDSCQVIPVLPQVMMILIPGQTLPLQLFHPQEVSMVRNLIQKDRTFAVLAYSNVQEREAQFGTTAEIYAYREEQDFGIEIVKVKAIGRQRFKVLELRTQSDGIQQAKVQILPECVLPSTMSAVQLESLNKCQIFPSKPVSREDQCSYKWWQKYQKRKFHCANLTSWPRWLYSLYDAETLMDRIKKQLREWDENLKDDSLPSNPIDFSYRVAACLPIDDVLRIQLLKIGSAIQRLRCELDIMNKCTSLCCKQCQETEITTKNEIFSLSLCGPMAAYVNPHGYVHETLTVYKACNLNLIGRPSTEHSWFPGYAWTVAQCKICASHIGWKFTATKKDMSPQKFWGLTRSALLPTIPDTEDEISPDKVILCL
# Experiment: log2 fold change of degron read counts, EGFP-low vs EGFP+ sorted cells (limma voom), compound-induced degradation; higher = more compound-induced degradation of the degron-EGFP fusion; degrons are variants of IKZF1/3 zinc finger 2; compound dose not given here
# Details: Jurkat, 18 h
# [1] = compound: compound 19 (5-tert-butyl-thalidomide)
# [2] = compound: compound 22 (5-morpholino-thalidomide)
# [3] = compound: compound 33 (diphenyl IMiD analogue)
# 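Further: pooled lentiviral library of zinc finger degron-EGFP fusions in mCherry-positive Jurkat cells, FACS-sorted after compound exposure, with degron abundance counted by next-generation sequencing.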
Sequence,log2 fold change of degron read counts [1],log2 fold change of degron read counts [2],log2 fold change of degron read counts [3],log2 fold change of degron read counts (compound: thalidomide)
B1,0.853,-0.00319,0.551,-0.352
B2,-2.6,-3.26,-2.56,-2.32
B3,-1.99,-2.22,-1.03,-1.47
B4,-2.87,-2.87,-1.63,-0.824
B5,1.84,1.64,1.25,0.874
B6,0.432,1.09,0.33,-1.02
B7,-2.11,-2.08,-2.48,-1.76
B8,0.94,0.598,1.1,-0.224
B9,-0.965,-0.721,0.747,1.98
B10,3.17,1.39,0.71,0.202
B11,3.25,2.89,2.12,0.307
B12,3.24,2.92,1.88,0.14
B13,1.74,0.231,2.58,0.883
B14,-0.272,1.41,2.34,2.12
B15,-1.69,-1.96,-2.17,-2.89
B16,-1.09,0.608,1.82,1.64
B17,-1.55,-0.572,-0.548,0.569
B18,2.06,2.82,0.691,-1.49
